# Screening data from PubChem BioAssay.
# HttQ103 aggreg: reduces HttQ103-GFP aggregates in PC12 cells; PC12 HttQ103-GFP aggregates, Acumen cytometry, 40 h; Potency, µM (top dose mostly 46.1 µM), without a hit: at the highest dose activity change, negative = inhibition, hits mostly inhibitors; AID 1688; hit rate 1.1% among 220,000; note: potency is the fitted concentration of half-maximal effect; % is set by controls: 0 for no effect and ±100 for the full control effect; nearly all actives have a fitted effect of over 60% in size
#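 Aggregate formation scored by laser-scanning cytometer (488 excitation, 500–530 emission) in lysed PC12 cells expressing Q103-GFP after 100 nM tebufenozide induction; library tested in dose series, with ATPLite reagent added in the multiplex.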
# IMPase inh: membrane-permeable compound that blocks inositol monophosphatase. inhibition (IP1 accumulation), % at 46.1 µM. CHO-M1 cells, IP1 accumulation, HTRF TR-FRET ratio. P97697. 120,000 tested, under 10 active. AID 901; active = well fitted curve in the direction sought with a large enough effect in the signal ratio, not every such curve was filed as active; inconclusive = small, poorly fitted or top-dose-only effect, or a change in a side signal; inactive = no such curve, though single readings can be large or run the other way; the % refers to the signal ratio;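 note: cells stimulated with carbachol in lithium chloride buffer; plate controls were DMSO basal wells for no effect and reference inhibitor wells for full effect; higher means more IMPase inhibition seen as more IP1 and lower FRET ratio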
# Target sequence (P97697 whole entry, looked up): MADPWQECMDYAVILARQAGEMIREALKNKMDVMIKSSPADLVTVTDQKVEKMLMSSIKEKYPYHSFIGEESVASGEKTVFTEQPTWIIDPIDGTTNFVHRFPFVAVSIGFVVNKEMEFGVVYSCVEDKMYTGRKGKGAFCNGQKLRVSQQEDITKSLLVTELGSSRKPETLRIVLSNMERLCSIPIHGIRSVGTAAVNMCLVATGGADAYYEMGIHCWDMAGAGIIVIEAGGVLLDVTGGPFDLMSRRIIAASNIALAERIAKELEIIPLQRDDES
#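 In this qHTS, compounds (final up to 46 uM) act on CHO-M1 cells that are then activated through the M1 receptor with carbachol, in pH 7.4 buffer containing 50 mM LiCl, for 30 min. IP1 accumulation is quantified by the IP-One immunoassay.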
# HTT ATP protect: cytoprotection in Huntington HTT-Q103 PC12 cell model; PC12 HTT-Q103 induced, cytoprotection, ATP luminescence, 40 h; Potency, µM (highest dose often 56.4 µM), inactives show cytoprotection (ATP increase), most hits filed as activators; hit rate 0.14% among 230,000; AID 1471; note: potency is the fitted concentration of half-maximal effect; % of control where 0% means no effect; nearly all actives have a fitted effect of over 45% in size
#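 Compounds added alongside 100 nM tebufenozide, which induces toxic Q103 huntingtin exon 1-GFP in stable PC12 cells; surviving cells quantified by luminescent ATP measurement. Medium: phenol red-free DMEM, 5% equine and 5% calf serum.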
# HPGD block: blocks human HPGD enzyme activity; purified HPGD, NADH fluorescence kinetic, PGE2 substrate; AID 894; hit rate 4.3% among 150,000; Potency, µM, for inactives: top-dose activity change, negative = inhibition, most hits filed as inhibitors; active = well fitted inhibition curve with a large enough effect, not every such curve was filed as active; inconclusive = small, poorly fitted or top-dose-only effect, or another doubt; inactive = no such curve, though single readings can be large or run the other way; note: potency is the fitted concentration of half-maximal effect; % is set by controls: 0 for no effect and ±100 for the full control effect
# Target sequence (P15428 whole entry, looked up): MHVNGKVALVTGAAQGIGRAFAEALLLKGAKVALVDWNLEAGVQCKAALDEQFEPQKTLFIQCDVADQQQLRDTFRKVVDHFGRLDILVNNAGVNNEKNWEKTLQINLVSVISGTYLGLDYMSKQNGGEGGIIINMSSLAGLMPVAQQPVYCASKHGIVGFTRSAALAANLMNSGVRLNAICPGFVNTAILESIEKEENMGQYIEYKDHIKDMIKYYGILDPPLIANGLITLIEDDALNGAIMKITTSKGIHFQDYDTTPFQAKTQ
#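 NADH formation kinetics: reaction with 30 uM PGE2 and 1 mM NAD+ (final), 20 nM enzyme, Tris-HCl pH 8 with Tween 20, after 15 min compound preincubation at room temperature. Fluorescence change, last versus first of five reads.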
# ALDH1A1 inh: blocks purified human ALDH1A1 activity; P00352; Purified ALDH1A1, NADH fluorescence, propionaldehyde substrate; Potency, µM (titrated, usually from 75.3 µM), for inactives: at the highest dose activity, negative = inhibition, actives largely listed as inhibitors; hit rate 7.3% among 220,000; AID 1030; active = well fitted inhibition curve with a large enough effect, not every such curve was filed as active; inconclusive = small, poorly fitted or top-dose-only effect, or another doubt; inactive = no such curve, though single readings can be large or run the other way;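 note: potency is the fitted concentration of half-maximal effect; plate controls were no enzyme wells and a reference inhibitor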
# IMPase Li inh: cell-permeable IMPase inhibitors with lithium potentiation; CHO-M1 cells, IP1 TR-FRET (IP-One), carbachol + lithium; Potency, µM (highest dose often 59.4 µM), for inactives: at the highest dose activity, negative = IMPase inhibition, usual class: inhibitors; hit rate 0.35% among 210,000;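 note: IP1 builds up when IMPase is blocked and the TR-FRET signal falls; potency is the fitted concentration of half-maximal effect; plate controls were basal vehicle for no effect and high inhibitor control for full effect; nearly all actives have a fitted effect of over 50% in size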
#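 CHO-M1, 2000 cells/well, 16–30 h culture; cpd + low Li+, 30 min 37C; lysis with d2-IP1/Eu-anti-IP1 Ab, 10 min RT; TR-FRET 665/620 ratio and 620 channel; AC50 via Hill.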
# Active calls of the source: *; ? = inconclusive; / = no result given; [ ] = remark or other dose. A selection: hits, their analogues and other compounds. The true share with any hit is near 9.4%. Unless noted, calls come from the whole dose curve; as a rule, active = well fitted curve in the direction sought with a large enough effect; inconclusive = small, poorly fitted or top-dose-only effect, or another doubt; inactive = no such curve, though single readings can be large; an effect the other way counts as inactive or inconclusive.
SMILES,HttQ103 aggreg,IMPase inh,HTT ATP protect,HPGD block,ALDH1A1 inh,IMPase Li inh
CN(c1ccc(F)cc1)S(=O)(=O)c1ccc(Cl)c(C(=O)Nc2ccc3c(c2)CCC3)c1,-4%,1,23%[10 µM],-20%,-5%,11%
c1ccc(Nc2ncncc2-c2ccc3c(c2)OCO3)cc1,/,/,-54%,/,0%,-4%
CCN(CC)S(=O)(=O)c1ccc(N2CCCCC2)c(NC(=O)/C=C/c2cc(OC)c(OC)c(OC)c2)c1,-6%,/,?,-29%,13µM*,6%
Clc1ccc(Cc2nnc(-c3ccccc3Br)o2)cc1,14%,/,-13%,20µM*,10%,1%
O=C(Cn1c(=O)n(Cc2ccc3c(c2)OCO3)c(=O)c2ccc(C(=O)NC3CCCCC3)cc21)Nc1ccccc1F,/,5,/,/,/,/
CN(C)c1ccc(-c2cncnc2NCc2ccccc2)cc1,/,/,-6%,?,?,7%
CO/N=C/C1C(=O)NN=C1c1ccccc1 (centres undefined),16%,/,-16%,/,2%,1%
Cc1ccc(S(=O)(=O)N2CCOCC2)cc1C(=O)c1nccn1C,-2%,/,-8%,/,19µM*,3%
CCNC(=O)Nc1nc2ccccc2s1,-22%,/,-50%,/,12%,-4%
NNC(=O)c1cc(O)c(O)c(O)c1,?,/,-64%,/,25µM*,12%
CCOC(=O)c1c(NC(=O)Cn2nnc(-c3ccc(Cl)cc3)n2)sc(C)c1C,-3%,-11,-16%,-3%,1%,0%[38.3 µM]
COc1ccc(-c2nc(C#N)c(N3CCN(c4cccc(Cl)c4)CC3)o2)cc1OC,-8%,8,-19%[0.074 µM],?,?,8%[38.3 µM]
Cc1ccc(C)c(Cn2nnc3c(=O)[nH]c(C4CCCN(C(=O)C5CCCCC5)C4)nc32)c1 (centres undefined),5%,7,-1%,6.3µM*,13µM*,27%[38.3 µM]
CC(=O)c1cccc(NC(=O)CN(C)Cc2ccc(OC(F)F)cc2)c1,13%[9.22 µM],/,4%[10 µM],/,11µM*,/
CCn1c2ccccc2c2cc(/C=N/n3cnnc3)ccc21,7%,8,-12%[10 µM],?,?,2%[38.3 µM]
Cc1ccc(N2C(=O)CS(=O)C(c3ccccc3)C2=O)cc1C (centres undefined),31%,/,-9%[10 µM],/,3.5µM*,6%
COC[C@H]1OC=C[C@@H](OC)[C@@H]1OC,/,/,/,-3%,-1%,16%
CCOC(=O)c1ccccc1OC(=O)CS(=O)c1ccccc1[N+](=O)[O-] (centres undefined),21%,/,-31%,/,22µM*,6%
COc1cccc(NC(c2nnc(-c3ccccc3)o2)c2ccc(F)cc2Cl)c1 (centres undefined),/,-3,/,/,/,/
N#Cc1cccc(-c2nc3cnc(N4CCOCC4)nc3n(C[C@H]3CCCO3)c2=O)c1,/,/,13%,/,?,6%
COc1cc(Br)cc2cc(C(=O)N3CCCCC3C)c(=O)oc12 (centres undefined),-21%,4,4%,13µM*,?,16%[38.3 µM]
COc1ccc(CNc2cc(C)nc3ncnn23)c(OC)c1,?,17,-12%[10 µM],32µM*,-15%,2%[38.3 µM]
O=C(NC(=S)Nc1ccc(S(=O)(=O)N2CCCC2)cc1)C1CCC1,27%,/,/,3%,?,13%
CCOc1ccc2nc(Cl)c(C3CC(c4ccc(C)cc4)=NN3C(=O)CCCC(=O)O)cc2c1 (centres undefined),/,8,/,/,/,/
c1ccc(CCc2nc(-c3ccccc3)no2)cc1,14%,-3,-6%,-24%,-1%,2%[38.3 µM]
SMILES,HttQ103 aggreg,IMPase inh,HTT ATP protect,HPGD block,ALDH1A1 inh,IMPase Li inh
Cn1cc(C(=O)c2ccc(Cl)cc2Cl)cc1C(=O)N/N=C(\N)COc1ccc(F)cc1,18µM*,-1,-61%,-10%,1%,22%[38.3 µM]
Cc1ccc(NC(=S)NNC(=S)NC2CCCCC2)cc1,1%,/,-27%,/,3.2µM*,-7%
CC(C)(C)C1=CC(=O)C(=O)C(C(C)(C)C)=C1,-2%,/,/,4µM*,2.8µM*,7%
CCN1C(=O)C(O)(CC(=O)c2c(C)coc2C)c2ccccc21 (centres undefined),-23%[9.22 µM],/,-19%[10 µM],/,?,-7%
Cc1cc(O)c(C(C)C)cc1NS(=O)(=O)c1ccccc1,5µM*,12,5%[0.074 µM],-8%,14µM*,11%[38.3 µM]
N#CCCN1CCN(C(=S)c2ccc(-c3cc(Cl)ccc3Cl)o2)CC1,-25%,6,-29%,-14%,?,18%[38.3 µM]
CN(Cc1ccccc1)C(=O)CSc1nc(-c2ccc(F)cc2)cc(C(F)(F)F)n1,/,7,/,/,/,/
COc1ccc2c(Cl)c(C(=O)NN)sc2c1,-30%,-4,-73%,-29%,1.1µM*,19%[38.3 µM]
O=S(=O)(c1ccccc1)N1CCC2(CC1)CN(c1ccncc1)C2,/,/,-47%,-27%,-8%,17%
COc1ccc(CNC(=O)CN(C(=O)Cn2nnc(-c3ccccc3F)n2)c2ccc(C)cc2)cc1,7%[9.22 µM],/,-6%[10 µM],/,8.9µM*,12%
O=C1C=CC2=C3c4cc(O)c(O)cc4C[C@]3(O)COC2=C1,/,/,?,16µM*,5%,50%
Cc1cccc(Nc2nc(N)c([N+](=O)[O-])c(NCCO)n2)c1,9%[9.22 µM],/,24%[10 µM],/,-6%,/
O=c1[nH]c(Cc2ccc(F)cc2)nc2scc(-c3ccc(F)cc3)c12,7%,/,3%[0.074 µM],22µM*,32µM*,-20%
COc1ccc(S(=O)(=O)Nc2nnc(C)s2)cc1,-1%,9,-14%[10 µM],32µM*,?,-29%[38.3 µM]
Cc1ccc(-c2nc(NC(=O)CSc3ncnc4sc5c(c34)CCC(C)C5)ns2)cc1 (centres undefined),/,3,/,/,/,/
COc1cccc(S(=O)(=O)c2nc(C)c3c(n2)CCC3)c1,13%[9.22 µM],/,-20%[1.9 µM],/,6.3µM*,-2%
COc1cc(NC(=O)Cn2ccsc2=N)c(C)cc1[N+](=O)[O-],5%[9.22 µM],/,-12%[10 µM],/,-9%,4%
Cc1ccc(C2=NC(C(F)(F)F)(C(F)(F)F)c3c(n(-c4ccc(F)cc4)c(=O)[nH]c3=O)N2)cc1,?,/,3%[10 µM],-9%,?,-6%
COc1ccc(NS(=O)(=O)c2ccc(OC)c3ccccc23)cn1,18µM*,1,-23%,-20%,7.1µM*,1%[38.3 µM]
